# Measured values published in ChEMBL document CHEMBL1961873, “Compounds: GSK PKIS; Assays: Nanosyn kinase panel” (2012).
# Assays:
# [1] = biological target: Sphingosine kinase 1 (Homo sapiens) (UniProt Q9NYA1); settings: at 1 µM;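 note: mean SPHK1 inhibition value reported from the GSK PKIS kinase panel screen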
# [2] = biological target: T1, Sphingosine kinase 2 (Homo sapiens) (UniProt Q9NRA0); settings: at 0.1 µM
# T1 sequence (whole entry): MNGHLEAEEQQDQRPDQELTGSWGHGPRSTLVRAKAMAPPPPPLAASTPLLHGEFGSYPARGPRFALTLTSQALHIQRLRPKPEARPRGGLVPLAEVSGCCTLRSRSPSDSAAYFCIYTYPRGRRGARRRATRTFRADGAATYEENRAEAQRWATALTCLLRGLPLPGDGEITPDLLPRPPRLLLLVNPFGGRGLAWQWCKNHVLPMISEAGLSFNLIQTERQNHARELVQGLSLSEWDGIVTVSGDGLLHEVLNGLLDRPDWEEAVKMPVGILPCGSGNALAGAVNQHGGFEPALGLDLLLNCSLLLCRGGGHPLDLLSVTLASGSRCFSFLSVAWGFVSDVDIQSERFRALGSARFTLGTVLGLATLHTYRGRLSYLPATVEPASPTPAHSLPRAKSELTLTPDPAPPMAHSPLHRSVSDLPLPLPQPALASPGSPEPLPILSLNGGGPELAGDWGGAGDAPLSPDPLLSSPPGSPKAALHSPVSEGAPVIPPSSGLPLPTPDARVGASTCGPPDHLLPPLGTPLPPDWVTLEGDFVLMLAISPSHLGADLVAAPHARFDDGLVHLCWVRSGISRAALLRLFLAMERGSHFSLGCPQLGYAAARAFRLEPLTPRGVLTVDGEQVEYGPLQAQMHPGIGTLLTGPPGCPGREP
# [3] = biological target: T1, Sphingosine kinase 2 (Homo sapiens); settings: at 1 µM
# [4] = biological target: Casein kinase II subunit alpha (Homo sapiens) (UniProt P68400); settings: at 0.1 µM
# [5] = biological target: Casein kinase II subunit alpha (Homo sapiens) (UniProt P68400); settings: at 1 µM
# [6] = biological target: T2, Inhibitor of nuclear factor kappa-B kinase subunit alpha (Homo sapiens) (UniProt O15111); settings: at 0.1 µM
# T2 sequence (whole entry): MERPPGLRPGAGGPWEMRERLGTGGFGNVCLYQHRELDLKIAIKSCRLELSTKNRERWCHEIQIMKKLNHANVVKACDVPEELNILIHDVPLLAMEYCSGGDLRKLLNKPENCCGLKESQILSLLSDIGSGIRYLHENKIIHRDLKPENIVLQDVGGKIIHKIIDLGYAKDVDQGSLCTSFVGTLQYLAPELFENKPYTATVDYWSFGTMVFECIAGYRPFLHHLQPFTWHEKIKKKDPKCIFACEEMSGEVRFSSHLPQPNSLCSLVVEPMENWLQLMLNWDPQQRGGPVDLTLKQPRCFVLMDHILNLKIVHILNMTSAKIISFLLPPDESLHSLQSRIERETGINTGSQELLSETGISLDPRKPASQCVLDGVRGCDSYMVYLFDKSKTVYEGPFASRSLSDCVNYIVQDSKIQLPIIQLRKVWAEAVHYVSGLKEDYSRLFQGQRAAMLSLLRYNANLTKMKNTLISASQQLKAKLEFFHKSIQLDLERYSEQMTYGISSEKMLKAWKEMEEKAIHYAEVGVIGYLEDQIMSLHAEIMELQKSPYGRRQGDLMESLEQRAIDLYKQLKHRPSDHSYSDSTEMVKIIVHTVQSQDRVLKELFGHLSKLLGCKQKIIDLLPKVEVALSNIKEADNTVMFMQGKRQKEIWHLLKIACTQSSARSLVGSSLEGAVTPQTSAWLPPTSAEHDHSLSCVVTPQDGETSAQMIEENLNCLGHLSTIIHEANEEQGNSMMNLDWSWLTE
# [7] = biological target: T2, Inhibitor of nuclear factor kappa-B kinase subunit alpha (Homo sapiens); settings: at 1 µM
# [8] = biological target: T3, Inhibitor of nuclear factor kappa-B kinase subunit beta (Homo sapiens) (UniProt O14920); settings: at 0.1 µM
# T3 sequence (whole entry): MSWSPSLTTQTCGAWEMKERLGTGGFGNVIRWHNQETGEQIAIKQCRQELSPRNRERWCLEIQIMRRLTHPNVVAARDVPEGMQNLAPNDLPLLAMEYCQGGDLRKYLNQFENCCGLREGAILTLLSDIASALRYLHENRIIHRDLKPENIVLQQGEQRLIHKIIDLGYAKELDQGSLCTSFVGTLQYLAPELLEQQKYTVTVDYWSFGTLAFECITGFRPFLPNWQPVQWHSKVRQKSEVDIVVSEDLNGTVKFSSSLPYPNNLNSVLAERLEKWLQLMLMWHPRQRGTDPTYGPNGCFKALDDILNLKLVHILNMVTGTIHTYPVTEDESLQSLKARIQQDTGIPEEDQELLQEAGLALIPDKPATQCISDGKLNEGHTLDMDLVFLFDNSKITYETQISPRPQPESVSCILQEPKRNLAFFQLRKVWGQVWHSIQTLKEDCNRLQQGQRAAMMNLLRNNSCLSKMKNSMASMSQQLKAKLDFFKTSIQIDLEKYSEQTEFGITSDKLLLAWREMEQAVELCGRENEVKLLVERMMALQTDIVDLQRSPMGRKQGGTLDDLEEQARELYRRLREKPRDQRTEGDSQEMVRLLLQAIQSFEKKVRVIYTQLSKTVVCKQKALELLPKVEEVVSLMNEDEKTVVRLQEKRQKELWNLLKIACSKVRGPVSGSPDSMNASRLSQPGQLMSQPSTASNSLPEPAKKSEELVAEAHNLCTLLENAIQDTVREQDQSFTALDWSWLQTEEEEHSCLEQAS
# [9] = biological target: T3, Inhibitor of nuclear factor kappa-B kinase subunit beta (Homo sapiens); settings: at 1 µM
# [10] = biological target: T4, Inhibitor of nuclear factor kappa-B kinase subunit epsilon (Homo sapiens) (UniProt Q14164); settings: at 0.1 µM
# T4 sequence (whole entry): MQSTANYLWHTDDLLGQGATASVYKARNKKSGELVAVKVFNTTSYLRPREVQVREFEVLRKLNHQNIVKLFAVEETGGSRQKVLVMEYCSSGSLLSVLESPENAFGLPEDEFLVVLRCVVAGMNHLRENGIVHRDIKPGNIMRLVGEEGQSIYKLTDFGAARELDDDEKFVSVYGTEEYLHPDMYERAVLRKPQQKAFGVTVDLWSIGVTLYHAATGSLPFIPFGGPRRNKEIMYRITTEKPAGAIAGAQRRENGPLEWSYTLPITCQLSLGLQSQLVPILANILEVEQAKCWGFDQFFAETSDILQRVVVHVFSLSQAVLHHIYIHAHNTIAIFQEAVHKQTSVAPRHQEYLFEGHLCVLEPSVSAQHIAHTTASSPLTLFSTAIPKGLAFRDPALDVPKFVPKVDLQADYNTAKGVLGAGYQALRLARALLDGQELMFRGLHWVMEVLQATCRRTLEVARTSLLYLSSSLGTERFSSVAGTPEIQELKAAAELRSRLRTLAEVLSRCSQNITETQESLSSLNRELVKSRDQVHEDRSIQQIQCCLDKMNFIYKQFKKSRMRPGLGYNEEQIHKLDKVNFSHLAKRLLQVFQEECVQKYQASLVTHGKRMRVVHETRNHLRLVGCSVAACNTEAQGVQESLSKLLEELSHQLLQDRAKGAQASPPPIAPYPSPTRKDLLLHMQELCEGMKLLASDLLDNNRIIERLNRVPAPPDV
# [11] = biological target: T4, Inhibitor of nuclear factor kappa-B kinase subunit epsilon (Homo sapiens); settings: at 1 µM
# [12] = biological target: T5, Serine/threonine-protein kinase Nek1 (Homo sapiens) (UniProt Q96PY6); settings: at 0.1 µM
# T5 sequence (whole entry): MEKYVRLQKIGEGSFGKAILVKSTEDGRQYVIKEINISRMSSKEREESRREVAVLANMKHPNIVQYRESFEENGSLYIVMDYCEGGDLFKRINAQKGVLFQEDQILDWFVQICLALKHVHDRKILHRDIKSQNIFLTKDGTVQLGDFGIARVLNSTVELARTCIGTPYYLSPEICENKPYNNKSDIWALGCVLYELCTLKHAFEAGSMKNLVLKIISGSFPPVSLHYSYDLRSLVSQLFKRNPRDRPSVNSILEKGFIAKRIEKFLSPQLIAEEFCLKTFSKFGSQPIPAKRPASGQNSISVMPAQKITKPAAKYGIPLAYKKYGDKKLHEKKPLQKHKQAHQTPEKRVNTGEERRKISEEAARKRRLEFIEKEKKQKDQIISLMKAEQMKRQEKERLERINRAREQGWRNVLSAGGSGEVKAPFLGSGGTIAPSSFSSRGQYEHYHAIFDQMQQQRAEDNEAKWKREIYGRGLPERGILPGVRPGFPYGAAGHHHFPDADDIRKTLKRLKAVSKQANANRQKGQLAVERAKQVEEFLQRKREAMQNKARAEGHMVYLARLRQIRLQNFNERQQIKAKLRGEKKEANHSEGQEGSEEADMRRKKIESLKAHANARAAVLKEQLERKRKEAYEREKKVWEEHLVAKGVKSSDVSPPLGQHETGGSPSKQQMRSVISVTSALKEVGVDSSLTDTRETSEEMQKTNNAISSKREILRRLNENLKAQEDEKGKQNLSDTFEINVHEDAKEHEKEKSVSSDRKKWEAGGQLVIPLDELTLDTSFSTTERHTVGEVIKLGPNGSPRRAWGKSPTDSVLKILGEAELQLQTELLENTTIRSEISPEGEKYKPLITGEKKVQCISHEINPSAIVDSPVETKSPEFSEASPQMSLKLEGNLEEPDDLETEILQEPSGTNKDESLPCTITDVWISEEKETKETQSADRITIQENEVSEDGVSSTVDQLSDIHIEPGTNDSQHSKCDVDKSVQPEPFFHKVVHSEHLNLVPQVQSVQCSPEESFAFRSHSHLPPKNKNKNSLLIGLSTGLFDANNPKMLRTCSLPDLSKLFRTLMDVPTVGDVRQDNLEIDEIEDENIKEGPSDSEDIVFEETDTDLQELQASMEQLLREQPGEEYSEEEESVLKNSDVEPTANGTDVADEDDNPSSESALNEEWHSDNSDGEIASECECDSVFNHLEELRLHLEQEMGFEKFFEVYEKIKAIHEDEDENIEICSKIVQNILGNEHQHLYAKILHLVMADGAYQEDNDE
# [13] = biological target: T5, Serine/threonine-protein kinase Nek1 (Homo sapiens); settings: at 1 µM
# [14] = biological target: T6, Serine/threonine-protein kinase Nek2 (Homo sapiens) (UniProt P51955); settings: at 0.1 µM
# T6 sequence (whole entry): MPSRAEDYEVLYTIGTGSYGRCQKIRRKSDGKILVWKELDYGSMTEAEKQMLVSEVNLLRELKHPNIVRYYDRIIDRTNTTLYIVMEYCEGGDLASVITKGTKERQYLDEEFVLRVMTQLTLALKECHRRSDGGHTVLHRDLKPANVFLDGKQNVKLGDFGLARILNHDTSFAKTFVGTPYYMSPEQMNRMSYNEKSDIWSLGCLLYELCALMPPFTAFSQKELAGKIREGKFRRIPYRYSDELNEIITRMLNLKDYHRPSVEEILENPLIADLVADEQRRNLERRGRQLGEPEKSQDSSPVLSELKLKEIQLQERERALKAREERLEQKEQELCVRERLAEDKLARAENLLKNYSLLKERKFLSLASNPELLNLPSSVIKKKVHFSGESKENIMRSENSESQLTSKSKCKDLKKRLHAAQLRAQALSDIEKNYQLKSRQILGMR
# [15] = biological target: T6, Serine/threonine-protein kinase Nek2 (Homo sapiens); settings: at 1 µM
# [16] = biological target: Serine/threonine-protein kinase Nek6 (Homo sapiens) (UniProt Q9HC98); settings: at 0.1 µM
# [17] = biological target: Serine/threonine-protein kinase Nek6 (Homo sapiens) (UniProt Q9HC98); settings: at 1 µM
# [18] = biological target: Serine/threonine-protein kinase Nek7 (Homo sapiens) (UniProt Q8TDX7); settings: at 0.1 µM
# [19] = biological target: Serine/threonine-protein kinase Nek7 (Homo sapiens) (UniProt Q8TDX7); settings: at 1 µM
# [20] = biological target: T7, Serine/threonine-protein kinase Nek9 (Homo sapiens) (UniProt Q8TD19); settings: at 0.1 µM;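 note: reported value is the mean percent inhibition of NEK9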
# T7 sequence (whole entry): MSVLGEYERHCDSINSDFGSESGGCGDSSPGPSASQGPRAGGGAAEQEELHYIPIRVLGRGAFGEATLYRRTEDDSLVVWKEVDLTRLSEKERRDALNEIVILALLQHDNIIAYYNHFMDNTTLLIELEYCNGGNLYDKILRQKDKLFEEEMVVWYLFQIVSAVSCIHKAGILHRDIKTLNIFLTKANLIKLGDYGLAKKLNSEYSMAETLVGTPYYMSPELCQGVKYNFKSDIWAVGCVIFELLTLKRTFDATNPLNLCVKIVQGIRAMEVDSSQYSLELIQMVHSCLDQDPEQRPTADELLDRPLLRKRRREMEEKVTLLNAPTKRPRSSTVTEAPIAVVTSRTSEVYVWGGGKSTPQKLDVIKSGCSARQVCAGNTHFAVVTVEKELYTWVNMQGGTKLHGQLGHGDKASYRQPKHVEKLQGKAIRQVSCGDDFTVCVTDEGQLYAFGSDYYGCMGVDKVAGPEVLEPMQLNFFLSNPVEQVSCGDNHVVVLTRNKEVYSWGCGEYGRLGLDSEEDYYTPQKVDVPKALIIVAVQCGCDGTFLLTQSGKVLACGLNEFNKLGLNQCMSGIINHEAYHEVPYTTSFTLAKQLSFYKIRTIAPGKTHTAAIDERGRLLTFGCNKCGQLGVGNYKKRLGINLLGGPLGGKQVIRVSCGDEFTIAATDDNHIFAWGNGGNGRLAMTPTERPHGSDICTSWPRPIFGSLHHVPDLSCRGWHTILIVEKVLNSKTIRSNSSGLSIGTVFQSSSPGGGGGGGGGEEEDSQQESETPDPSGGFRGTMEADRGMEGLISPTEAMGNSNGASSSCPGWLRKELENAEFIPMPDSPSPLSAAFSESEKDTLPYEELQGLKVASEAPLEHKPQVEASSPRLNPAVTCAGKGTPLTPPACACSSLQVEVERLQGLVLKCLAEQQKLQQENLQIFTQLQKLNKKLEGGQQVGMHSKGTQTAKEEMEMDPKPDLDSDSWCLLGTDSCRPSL
# Sequence of Serine/threonine-protein kinase Nek7 (Homo sapiens) (Q8TDX7 whole entry, looked up): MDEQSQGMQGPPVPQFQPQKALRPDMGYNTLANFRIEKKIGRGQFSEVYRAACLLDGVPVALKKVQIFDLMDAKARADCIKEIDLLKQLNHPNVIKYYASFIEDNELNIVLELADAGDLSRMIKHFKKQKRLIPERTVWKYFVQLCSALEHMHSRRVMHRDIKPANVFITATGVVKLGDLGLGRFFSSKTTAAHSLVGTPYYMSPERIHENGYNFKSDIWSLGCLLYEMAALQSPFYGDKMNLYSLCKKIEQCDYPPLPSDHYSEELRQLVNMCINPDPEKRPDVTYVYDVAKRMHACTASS
# Sequence of Casein kinase II subunit alpha (Homo sapiens) (P68400 whole entry, looked up): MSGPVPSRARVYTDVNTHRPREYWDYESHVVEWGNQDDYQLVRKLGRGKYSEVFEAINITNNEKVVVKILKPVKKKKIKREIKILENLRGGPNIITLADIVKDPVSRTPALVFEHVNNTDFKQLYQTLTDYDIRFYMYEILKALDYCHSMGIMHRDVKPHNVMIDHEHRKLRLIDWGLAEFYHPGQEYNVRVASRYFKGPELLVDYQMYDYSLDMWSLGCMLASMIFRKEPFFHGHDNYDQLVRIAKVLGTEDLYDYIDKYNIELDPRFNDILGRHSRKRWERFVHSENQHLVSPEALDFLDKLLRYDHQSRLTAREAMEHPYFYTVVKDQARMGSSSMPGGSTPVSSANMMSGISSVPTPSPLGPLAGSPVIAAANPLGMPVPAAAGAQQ
# Sequence of Serine/threonine-protein kinase Nek6 (Homo sapiens) (Q9HC98 whole entry): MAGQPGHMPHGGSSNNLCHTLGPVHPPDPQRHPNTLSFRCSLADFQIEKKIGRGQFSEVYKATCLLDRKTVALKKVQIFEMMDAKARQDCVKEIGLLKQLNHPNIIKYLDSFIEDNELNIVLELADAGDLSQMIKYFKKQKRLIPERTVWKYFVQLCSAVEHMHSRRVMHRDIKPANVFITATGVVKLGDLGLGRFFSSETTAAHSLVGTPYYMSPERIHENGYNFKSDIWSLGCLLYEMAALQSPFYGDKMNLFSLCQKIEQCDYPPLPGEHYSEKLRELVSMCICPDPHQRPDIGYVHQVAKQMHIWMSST
# Sequence of Sphingosine kinase 1 (Homo sapiens) (Q9NYA1 whole entry): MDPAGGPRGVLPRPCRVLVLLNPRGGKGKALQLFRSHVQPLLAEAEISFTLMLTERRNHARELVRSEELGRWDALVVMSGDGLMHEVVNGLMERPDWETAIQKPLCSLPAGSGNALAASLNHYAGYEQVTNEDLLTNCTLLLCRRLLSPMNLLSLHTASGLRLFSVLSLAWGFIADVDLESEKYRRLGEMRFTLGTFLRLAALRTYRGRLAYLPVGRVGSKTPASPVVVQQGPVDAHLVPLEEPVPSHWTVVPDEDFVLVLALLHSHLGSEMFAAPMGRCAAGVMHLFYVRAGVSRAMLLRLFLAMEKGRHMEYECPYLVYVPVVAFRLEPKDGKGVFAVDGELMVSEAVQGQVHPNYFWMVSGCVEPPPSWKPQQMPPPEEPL
compound,measurement,setting,value
O=C(Nc1n[nH]c2nc(-c3ccco3)ccc12)C1CC1,inhibition,[1],-1.96%
same,inhibition,[2],0.87%
same,inhibition,[3],-0.13%
same,inhibition,[4],0.99%
same,inhibition,[5],-0.44%
same,inhibition,[6],4.36%
same,inhibition,[7],-0.84%
same,inhibition,[8],-0.41%
same,inhibition,[9],-0.38%
same,inhibition,[10],-0.37%
same,inhibition,[11],-0.75%
same,inhibition,[12],1.33%
same,inhibition,[13],1.36%
same,inhibition,[14],-0.12%
same,inhibition,[15],1.78%
same,inhibition,[16],1.86%
same,inhibition,[17],-0.99%
same,inhibition,[18],2.23%
same,inhibition,[19],2.61%
same,inhibition,[20],6.28%
